This note sets out measurements from ChEMBL document CHEMBL3988442, “University of Dundee, Small-Polar-MMV Screening Library” (2021).

For some of these results: Potency and affinity values are given separately.

Set-up in all cases: scale not given: direction of the effect not stated beside the values
Experiment [1] addresses Protein translocase subunit SecA (Escherichia coli (strain K12)) (UniProt P10408). In words: Assay to Identify E. coli SecA ATPase Inhibitors. In kind it is functional. The settings on record: 30 µM.
In experiment [2] the target is T1, Ubiquitin-activating enzyme e1, putative (Leishmania donovani (strain BPK282A1)) (UniProt E9BSI1).
T1 sequence (whole entry): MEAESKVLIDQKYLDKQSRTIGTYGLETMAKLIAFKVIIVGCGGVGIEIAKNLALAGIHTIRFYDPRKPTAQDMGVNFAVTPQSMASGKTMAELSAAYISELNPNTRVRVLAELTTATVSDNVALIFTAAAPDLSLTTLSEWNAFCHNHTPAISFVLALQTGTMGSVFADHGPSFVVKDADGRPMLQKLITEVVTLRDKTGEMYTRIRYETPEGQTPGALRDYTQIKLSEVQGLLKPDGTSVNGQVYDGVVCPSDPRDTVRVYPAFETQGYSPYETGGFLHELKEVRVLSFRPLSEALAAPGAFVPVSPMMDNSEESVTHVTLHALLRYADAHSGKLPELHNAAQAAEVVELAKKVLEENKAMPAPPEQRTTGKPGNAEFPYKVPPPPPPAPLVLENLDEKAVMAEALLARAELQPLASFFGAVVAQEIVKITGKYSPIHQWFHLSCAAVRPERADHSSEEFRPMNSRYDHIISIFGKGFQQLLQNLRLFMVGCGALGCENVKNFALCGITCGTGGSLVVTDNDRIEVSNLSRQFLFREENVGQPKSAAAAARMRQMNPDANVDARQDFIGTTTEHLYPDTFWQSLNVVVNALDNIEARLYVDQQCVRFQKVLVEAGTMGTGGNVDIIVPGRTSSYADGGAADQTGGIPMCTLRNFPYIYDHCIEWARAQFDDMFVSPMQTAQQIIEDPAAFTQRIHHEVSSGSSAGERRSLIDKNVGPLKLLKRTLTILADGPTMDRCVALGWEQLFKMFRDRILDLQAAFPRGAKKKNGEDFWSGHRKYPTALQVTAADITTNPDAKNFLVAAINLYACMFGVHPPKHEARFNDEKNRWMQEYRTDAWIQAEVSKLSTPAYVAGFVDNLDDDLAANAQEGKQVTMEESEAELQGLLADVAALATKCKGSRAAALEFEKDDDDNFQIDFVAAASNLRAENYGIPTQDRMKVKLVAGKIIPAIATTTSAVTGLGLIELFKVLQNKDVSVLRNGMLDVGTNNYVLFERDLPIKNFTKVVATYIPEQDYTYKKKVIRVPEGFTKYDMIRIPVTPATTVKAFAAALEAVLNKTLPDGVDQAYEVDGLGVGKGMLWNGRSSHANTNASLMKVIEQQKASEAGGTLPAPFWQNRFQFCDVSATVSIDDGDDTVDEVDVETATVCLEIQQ
As to the kind of experiment: Leishmania donovani Ubiquitin Activating Enzyme (LdE1). In kind it is functional. The settings on record: 30 µM.

The target of experiment [3] is AMP-activated protein kinase, AMPK (Homo sapiens) (UniProt P54646+O43741+P54619+Q9UGJ0+Q9Y478+Q13131+Q9UGI9). In words: AMP-dependent Kinase enzyme assay. An in vitro enzyme assay that detects ADP turnover that is directly proportional to AMPK activity. This uses naive AMPK that is activated during the assay with MK-8722. The experiment is classed as functional. The note with it: 30 µM.

Experiment [4] deals with Sialic acid-binding Ig-like lectin 9 (Homo sapiens) (UniProt Q9Y336). As to the kind of experiment: Hs-Siglec9 ALPHAscreen SOP 20170721. The settings on record: 10 µM. For orientation: Bead proximity is the source of the signal in Alpha formats.
Chain of Sialic acid-binding Ig-like lectin 9 (Homo sapiens) (Q9Y336 whole entry): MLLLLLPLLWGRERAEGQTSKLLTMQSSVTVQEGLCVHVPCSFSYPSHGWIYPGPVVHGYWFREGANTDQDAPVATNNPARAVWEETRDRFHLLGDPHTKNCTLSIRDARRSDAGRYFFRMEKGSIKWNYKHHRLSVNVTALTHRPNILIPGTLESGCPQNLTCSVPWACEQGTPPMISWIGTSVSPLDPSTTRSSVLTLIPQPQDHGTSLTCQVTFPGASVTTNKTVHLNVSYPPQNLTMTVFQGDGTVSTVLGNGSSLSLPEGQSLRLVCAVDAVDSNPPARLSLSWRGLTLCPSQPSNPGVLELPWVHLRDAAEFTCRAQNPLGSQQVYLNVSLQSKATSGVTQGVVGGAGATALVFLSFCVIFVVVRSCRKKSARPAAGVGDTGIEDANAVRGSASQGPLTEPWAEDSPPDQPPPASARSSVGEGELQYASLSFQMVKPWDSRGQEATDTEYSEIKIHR
A further experiment deals with Trypanosoma cruzi. As to the kind of experiment: Trypanosoma cruzi phosphomannomutase and mannose-1-phosphate guanylyltransferase assay. The note with it: 10 µM. The experiment is classed as functional.
Experiment [5] has as its target T2, Arginase-2, mitochondrial (Homo sapiens) (UniProt P78540).
T2 sequence (whole entry): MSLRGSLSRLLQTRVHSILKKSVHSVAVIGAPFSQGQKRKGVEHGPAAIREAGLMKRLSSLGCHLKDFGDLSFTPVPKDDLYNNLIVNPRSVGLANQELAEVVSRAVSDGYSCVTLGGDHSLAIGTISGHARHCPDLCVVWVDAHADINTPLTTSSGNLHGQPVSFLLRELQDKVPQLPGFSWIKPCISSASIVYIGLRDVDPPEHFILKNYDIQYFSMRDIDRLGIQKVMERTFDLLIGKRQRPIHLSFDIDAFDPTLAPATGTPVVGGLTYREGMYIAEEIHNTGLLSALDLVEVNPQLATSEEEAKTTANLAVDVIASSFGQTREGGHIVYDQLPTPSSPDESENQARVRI
As to the kind of experiment: in vitro enzyme assay to detect the production of urea directly proportional to the activity of Arginase II. Note: in the data most compounds retested in dose-response had high values. The experiment is classed as functional. The settings on record: 33.3 µM.

Experiment [6] addresses T3, Proteasome subunit beta (Trypanosoma cruzi) (UniProt O96673).
T3 sequence (whole entry): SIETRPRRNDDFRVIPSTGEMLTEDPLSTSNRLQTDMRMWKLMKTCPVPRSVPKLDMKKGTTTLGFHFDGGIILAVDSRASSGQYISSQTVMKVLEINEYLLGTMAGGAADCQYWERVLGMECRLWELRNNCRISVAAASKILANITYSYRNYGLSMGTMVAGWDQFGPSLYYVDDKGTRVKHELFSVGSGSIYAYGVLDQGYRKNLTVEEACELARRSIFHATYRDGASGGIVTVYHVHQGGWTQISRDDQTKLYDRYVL
As to the kind of experiment: Trypanosoma cruzi proteasome chymotrypsin-like activity (TcProtChymo) assay. Note: in the data most compounds retested in dose-response had high values. In kind it is functional. The settings on record: 9.37 µM.

The species entered for a further experiment is Homo sapiens. As to the kind of experiment: To identify inhibition of the IFN signalling (Jak-Stat) pathway via expression of an eGFP reporter gene under the control of an IFN-stimulated response element (ISRE) containing MxA promoter. The experiment is classed as functional. The note with it: 30 µM. In general terms: Reporter assays use an easily measured gene product as a stand-in for the process of interest.

Experiment [7] addresses T4, Tyrosyl-tRNA synthetase, putative (Trypanosoma cruzi (strain CL Brener)) (UniProt Q4DSP6).
T4 sequence (whole entry): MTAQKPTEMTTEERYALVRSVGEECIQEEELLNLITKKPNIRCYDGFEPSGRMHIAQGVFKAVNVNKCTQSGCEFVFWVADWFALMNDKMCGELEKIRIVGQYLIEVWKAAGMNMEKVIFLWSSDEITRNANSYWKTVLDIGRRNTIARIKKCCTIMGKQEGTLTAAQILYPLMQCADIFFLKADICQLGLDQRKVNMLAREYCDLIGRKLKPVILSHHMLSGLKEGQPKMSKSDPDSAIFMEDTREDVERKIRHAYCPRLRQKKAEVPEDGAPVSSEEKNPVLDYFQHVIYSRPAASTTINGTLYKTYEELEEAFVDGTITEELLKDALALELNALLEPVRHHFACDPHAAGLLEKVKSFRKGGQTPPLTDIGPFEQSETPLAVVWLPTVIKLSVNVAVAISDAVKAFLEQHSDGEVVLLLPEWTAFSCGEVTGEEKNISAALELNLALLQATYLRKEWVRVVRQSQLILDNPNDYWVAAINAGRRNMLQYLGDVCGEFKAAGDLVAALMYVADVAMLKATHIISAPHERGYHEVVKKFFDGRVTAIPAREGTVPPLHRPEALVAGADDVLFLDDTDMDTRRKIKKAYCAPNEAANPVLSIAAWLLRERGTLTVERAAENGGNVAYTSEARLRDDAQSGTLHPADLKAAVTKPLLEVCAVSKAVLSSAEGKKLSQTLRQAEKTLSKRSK
As to the kind of experiment: Trypanosoma cruzi tyrosyl tRNA synthetase (TcYRS) _High Tyrosine SOP. Note: in the data most compounds retested in dose-response had high values. The note with it: 30 µM. In kind it is functional.

Experiment [8] deals with T4, Tyrosyl-tRNA synthetase, putative (Trypanosoma cruzi (strain CL Brener)). As to the kind of experiment: Trypanosoma cruzi tyrosyl tRNA synthetase (TcYRS) SOP. The experiment is classed as functional. The note with it: 30 µM.
Experiment [9] has as its target Chromo domain-containing protein 1 (Saccharomyces cerevisiae (strain ATCC 204508 / S288c) (Baker's yeast)) (UniProt P32657). In words: ScCHD-1 Enzyme Inhibition Assay. Note: in the data most compounds retested in dose-response had high values. The note with it: 30 µM. The experiment is classed as functional.

Chain of Chromo domain-containing protein 1 (Saccharomyces cerevisiae (strain ATCC 204508 / S288c) (Baker's yeast)) (P32657 whole entry, the tested form may be a part): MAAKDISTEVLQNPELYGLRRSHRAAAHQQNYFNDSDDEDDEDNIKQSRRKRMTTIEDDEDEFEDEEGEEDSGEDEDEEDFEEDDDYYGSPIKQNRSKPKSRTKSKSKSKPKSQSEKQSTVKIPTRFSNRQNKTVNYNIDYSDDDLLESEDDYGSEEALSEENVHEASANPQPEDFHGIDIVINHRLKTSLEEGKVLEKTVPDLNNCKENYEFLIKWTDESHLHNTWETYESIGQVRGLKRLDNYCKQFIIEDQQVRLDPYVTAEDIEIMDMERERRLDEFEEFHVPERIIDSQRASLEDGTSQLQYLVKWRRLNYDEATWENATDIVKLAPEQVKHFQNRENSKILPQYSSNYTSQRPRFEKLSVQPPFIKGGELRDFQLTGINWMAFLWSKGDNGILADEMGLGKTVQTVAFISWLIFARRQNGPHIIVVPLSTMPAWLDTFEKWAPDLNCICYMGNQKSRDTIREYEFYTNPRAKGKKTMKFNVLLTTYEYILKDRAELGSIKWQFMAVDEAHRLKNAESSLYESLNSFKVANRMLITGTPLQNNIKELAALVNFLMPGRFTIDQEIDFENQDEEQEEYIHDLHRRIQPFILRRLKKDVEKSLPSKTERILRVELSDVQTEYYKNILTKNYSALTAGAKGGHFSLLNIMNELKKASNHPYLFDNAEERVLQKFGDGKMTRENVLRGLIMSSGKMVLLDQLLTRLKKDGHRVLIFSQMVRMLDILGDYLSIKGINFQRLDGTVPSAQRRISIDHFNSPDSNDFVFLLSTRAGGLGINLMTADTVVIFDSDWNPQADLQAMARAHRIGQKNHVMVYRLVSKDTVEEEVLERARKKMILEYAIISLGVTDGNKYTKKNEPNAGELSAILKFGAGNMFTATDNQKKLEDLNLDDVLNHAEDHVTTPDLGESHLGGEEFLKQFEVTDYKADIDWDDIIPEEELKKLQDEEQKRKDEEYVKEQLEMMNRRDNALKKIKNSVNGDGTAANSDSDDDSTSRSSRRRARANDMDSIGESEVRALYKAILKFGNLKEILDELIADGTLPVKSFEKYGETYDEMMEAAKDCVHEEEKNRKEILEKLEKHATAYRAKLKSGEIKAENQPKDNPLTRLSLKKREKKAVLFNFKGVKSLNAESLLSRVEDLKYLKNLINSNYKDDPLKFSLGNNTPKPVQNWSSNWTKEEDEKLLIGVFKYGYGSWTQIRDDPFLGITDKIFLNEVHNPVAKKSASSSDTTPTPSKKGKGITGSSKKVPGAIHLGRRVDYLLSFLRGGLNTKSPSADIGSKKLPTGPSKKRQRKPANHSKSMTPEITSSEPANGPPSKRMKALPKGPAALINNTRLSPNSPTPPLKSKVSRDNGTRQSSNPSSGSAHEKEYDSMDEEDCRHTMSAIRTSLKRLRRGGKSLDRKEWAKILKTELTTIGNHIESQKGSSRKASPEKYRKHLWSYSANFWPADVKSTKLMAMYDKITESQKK
Chain of Protein translocase subunit SecA (Escherichia coli (strain K12)) (P10408 whole entry): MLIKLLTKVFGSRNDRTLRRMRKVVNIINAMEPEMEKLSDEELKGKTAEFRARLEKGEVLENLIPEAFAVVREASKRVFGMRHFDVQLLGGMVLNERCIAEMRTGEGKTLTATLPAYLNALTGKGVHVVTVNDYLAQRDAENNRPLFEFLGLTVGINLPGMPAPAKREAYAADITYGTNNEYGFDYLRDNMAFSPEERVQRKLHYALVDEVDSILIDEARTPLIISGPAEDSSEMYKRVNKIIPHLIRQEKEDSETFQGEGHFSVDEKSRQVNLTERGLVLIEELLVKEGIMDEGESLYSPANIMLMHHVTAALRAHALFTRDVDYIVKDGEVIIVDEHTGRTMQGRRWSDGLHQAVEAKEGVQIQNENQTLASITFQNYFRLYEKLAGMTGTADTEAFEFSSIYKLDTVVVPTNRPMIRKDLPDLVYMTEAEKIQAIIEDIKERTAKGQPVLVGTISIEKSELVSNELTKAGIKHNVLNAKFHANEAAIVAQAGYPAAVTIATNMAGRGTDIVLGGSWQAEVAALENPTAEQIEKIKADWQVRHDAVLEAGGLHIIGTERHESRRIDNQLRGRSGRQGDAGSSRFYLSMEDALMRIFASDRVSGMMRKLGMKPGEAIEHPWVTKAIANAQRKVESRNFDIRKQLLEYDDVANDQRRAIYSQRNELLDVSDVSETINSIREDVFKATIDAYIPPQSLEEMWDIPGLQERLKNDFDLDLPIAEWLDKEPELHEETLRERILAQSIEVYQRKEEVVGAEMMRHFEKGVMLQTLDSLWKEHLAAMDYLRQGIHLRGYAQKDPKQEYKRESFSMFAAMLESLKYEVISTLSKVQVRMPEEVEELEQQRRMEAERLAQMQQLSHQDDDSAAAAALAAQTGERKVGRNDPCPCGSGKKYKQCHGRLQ

Consider `CCc1nnc2n1CCN(Cc1ccc3c(c1)OCCO3)C2`, for which the Percent Effect is 0.332% in experiment [1]; 18.9% in [2]; -5.31% in [3]; -8.03% in [4]; -3.06% with Trypanosoma cruzi; 1.29% in experiment [5]. Besides, the Percent Effect in experiment [6] is 7.9%; in the experiment listed under Homo sapiens, 28.3%; in [7] it was 2.97%; in experiment [8], 13.4%; in experiment [9] it was -0.119%.
As for `COc1ccc(CN2C[C@@H](OCc3csc(C)n3)[C@H]3COC[C@H]32)cc1`, the Percent Effect in [1] is -4.6%; in experiment [2] it was 2.74%; in [3], -10.5%; in experiment [4], 0.865%; with Trypanosoma cruzi, -2.78%; in experiment [5], -0.399%. For the same molecule, the Percent Effect was 2.65% in [6]; -6.15% in the experiment listed under Homo sapiens; 2.08% in experiment [7]; 8.64% in experiment [8]; -3.52% in experiment [9].
With `Cc1noc(C)c1CN1C(=O)[C@H]2CC[C@@H]1CN(Cc1cccnc1N)C2`, the Percent Effect in [1] was 0.397%; in experiment [2], 1.39%; in experiment [3] it was 15.3%; in experiment [4] it was -8.6%; in the experiment with Trypanosoma cruzi, -8.46%; in [5] it was 3.53%. The Percent Effect in [6] is 23%; in the experiment listed under Homo sapiens, 31.8%; in experiment [7], 0%; in experiment [8], -5.13%; in [9], 3.37%.
For the molecule `CN(Cc1nc(C2CC2)no1)C1CCCN(c2cccnn2)C1` (stereo not drawn), the Percent Effect is -1.65% in experiment [1]; -17.7% in [2]; 11.7% in [3]; 7.67% in experiment [4]; 1.6% in the experiment on Trypanosoma cruzi; 1.14% in experiment [5]. For the same molecule, the Percent Effect in [6] is -0.573%; in the experiment filed under Homo sapiens, -0.447%; in experiment [7], 6.4%; in [8], 3.8%; in experiment [9], 4.91%.
Take `CCOc1ncccc1CNC(=O)N1CCCC1c1cc(C)no1` (stereo not drawn): the Percent Effect was -3.76% in experiment [1]; 8% in [2]; -5.83% in [3]; 0.983% in [4]; -1.66% in the experiment with Trypanosoma cruzi; 0.521% in [5]. Further, the Percent Effect in experiment [6] was 12%; in the experiment filed under Homo sapiens, 14.2%; in experiment [7] it was 8.2%; in experiment [8], 16.1%; in experiment [9] it was -6.86%.
On to `CC(=O)Nc1nc(CN2CCCC2c2cnn(C)c2)cs1` (stereo not drawn), for which the Percent Effect in [1] was -7.62%; in experiment [2], 20.2%; in experiment [3] it was -9.48%; in [4], 17.6%; in the experiment with Trypanosoma cruzi, 9.54%; in experiment [5] it was -6.46%. For the same molecule, the Percent Effect is 6.31% in experiment [6]; -5.41% in the experiment listed under Homo sapiens; 7.39% in [7]; 21.5% in experiment [8]; -5.9% in experiment [9].
For the molecule `Cc1nn(C)c(C)c1C1CCCN1C(=O)c1ccc(NC2CC2)nc1` (stereo not drawn), the Percent Effect was -1.33% in experiment [1]; 16.2% in experiment [2]; -3.14% in experiment [3]; 10.9% in experiment [4]; 0.464% in the experiment on Trypanosoma cruzi; -4.25% in experiment [5]. The Percent Effect is 5.92% in experiment [6]; 22.6% in the experiment listed under Homo sapiens; 7.92% in [7]; 18.3% in experiment [8]; -2.71% in experiment [9].
Consider `CCOc1ccc(-n2nnc(C(=O)O)c2-c2ccncc2)cc1`, for which the Percent Effect is -0.35% in experiment [1]; 13.2% in [2]; 1.31% in experiment [3]; -8.67% in experiment [4]; 0.292% in the experiment with Trypanosoma cruzi; 1.18% in experiment [5]. The Percent Effect in [6] is 9.11%; in the experiment listed under Homo sapiens it was 23.3%; in [7], 2.13%; in experiment [8] it was 18.2%; in [9], -5.18%.
